# Source: PubChem
# A selection: hits, their analogues and other compounds. The true share with any hit is near 4.2%.
# TRPV1 potentiator = HTS Assay for Compounds that Act as Potentiators of the Vanilloid Receptor 1 | Transient receptor potential cation channel subfamily V member 1 (Homo sapiens), Q8NER1 | TRPV1-expressing cells, Fluo-8 calcium influx, capsaicin EC20 potentiation | potentiation, % at 8.33 µM | actives 0.02% (n = 320,000) | AID 540277, 2011; in the data active = potentiation above about 80%; inconclusive = between about 30% and that limit
#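 Cells expressing TRPV1 were dye-loaded with Fluo-8 and read kinetically: 10 s baseline, 3 min after compound (agonist portion), then 2 min after EC20 capsaicin (allosteric enhancer portion). Calcium-bound dye fluorescence at 480/520 nm.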
# D1 PAM = Potentiators of Human D1 Dopamine Receptor: qHTS. AID 504651, 2011. HEK293 TREx D1 cells, calcium flux, dopamine EC20 potentiation. D(1A) dopamine receptor (Homo sapiens), P21728. actives 0.036% (n = 360,000). potentiation, % at 10 µM; in the data active = potentiation above about 30%
# Target sequence (P21728 whole entry, looked up): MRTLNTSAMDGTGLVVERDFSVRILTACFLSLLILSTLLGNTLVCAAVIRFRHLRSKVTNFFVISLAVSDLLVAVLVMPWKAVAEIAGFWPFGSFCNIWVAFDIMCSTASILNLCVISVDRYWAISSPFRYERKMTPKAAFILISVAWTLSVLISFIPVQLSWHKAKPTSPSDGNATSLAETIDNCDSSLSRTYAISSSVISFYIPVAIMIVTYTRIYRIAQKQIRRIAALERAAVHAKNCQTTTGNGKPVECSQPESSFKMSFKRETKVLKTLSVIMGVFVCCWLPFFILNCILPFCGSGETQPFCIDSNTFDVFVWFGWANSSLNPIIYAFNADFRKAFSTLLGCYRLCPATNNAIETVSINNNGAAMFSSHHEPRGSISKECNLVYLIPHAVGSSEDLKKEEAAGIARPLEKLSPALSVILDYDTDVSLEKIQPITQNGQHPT
# TRPV1 agonist = HTS Assay for Compounds that Act as Agonists of the Vanilloid Receptor 1; activation, % at 8.33 µM; Transient receptor potential cation channel subfamily V member 1 (Homo sapiens), Q8NER1; actives 0.19% (n = 320,000); TRPV1-expressing cells, Fluo-8 calcium influx, agonist mode; in the data active = activation above about 80%; inconclusive = between about 30% and that limit
#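 Cells expressing TRPV1 were dye-loaded with Fluo-8 and read kinetically: 10 s baseline, 3 min after compound (agonist portion), then 2 min after EC20 capsaicin (allosteric enhancer portion). Calcium-bound dye fluorescence at 480/520 nm.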
# D1 antagonist = Antagonist of Human D 1 Dopamine Receptor: qHTS; D(1A) dopamine receptor (Homo sapiens), P21728; HEK293 TREx D1 cells, calcium flux, dopamine EC80; stronger effect = lower value; activity change, negative = inhibition, % at 10 µM; actives 3.2% (n = 360,000); AID 504652, 2011; in the data active = activity change below about -30%
#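 Antagonism measured as reduced calcium response to an EC80 dopamine addition following 180 s compound pre-read; cells were inducible HEK293 Trex D1 plated overnight at 30 C, read kinetically at 1 cycle/sec.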
# D1 agonist = Allosteric Agonists of the Human D1 Dopamine Receptor: qHTS; D(1A) dopamine receptor (Homo sapiens), P21728; actives 1% (n = 360,000); HEK293 T-REx D1 cells, calcium flux, agonist mode; activation, % at 2 µM; in the data active = activation above about 30%
#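 Tetracycline-induced HEK293 TREx D1 cells, force-coupled to calcium signalling, were dye-loaded with a no-wash calcium kit. Compound was pin-added after a 10 s baseline. Fluorescence was read kinetically at 1 cycle/s for 180 s, with calcium rises flagged as agonism.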
# Numbers stand for hits; 0 = inactive; ? = inconclusive; - = no result shown; ! = not active in a repeat.
SMILES,TRPV1 potentiator,D1 PAM,TRPV1 agonist,D1 antagonist,D1 agonist
Cc1ccc(O)c(CNc2cnc3ccccc3c2)c1,0,0,0,-31,0
COc1cc(C2CC(=O)Oc3c(C(CCN4CCN(c5ccccc5)CC4)c4ccc(N(C)C)cc4)c(OC)cc(OC)c32)cc(OC)c1OC (stereo not given),0,0,0,-38,0
O=C1/C(=C\c2c(NCCOCCO)nc3ccccn3c2=O)SC(=S)N1Cc1ccco1,0,0,0,0,138
Cc1ccc(CNC(=O)CCS(=O)(=O)c2cc3c(cc2C)NC(=O)CO3)cc1,0,0,0,-31.8!,0
CC(=C/c1ccccc1)/C=N/NC(=O)CSc1nc(C)cc(C)n1,0,0,0,-33.9,0
c1ccc(OCCn2c(COc3ccccc3)nc3ccccc32)cc1,-,0,-,0,0
CCN1C(=O)/C(=C2/C=CC=CN2C)SC1=S,0,0,0,-32.8,0
CCn1cc(NC(=O)Nc2ccccc2C(=O)OC)c(C(N)=O)n1,0,0,0,0,0
COC(=O)c1[nH]c2ccc(Cl)cc2c1NC(=O)c1ccccc1[N+](=O)[O-],0,0,0,0,0
COc1ccc(CCN(C)C(=S)NC(=O)c2ccc(F)cc2Cl)cc1OC,0,0,0,-56.1,0
CSc1nc2sc3c(c2c(=O)n1C)CCCC3,0,0,0,0,0
O=C(COC(=O)C1COc2ccccc2O1)Nc1ccc(Cl)cc1 (stereo not given),0,-,0,0,0
O=C(OCC(=O)N1CCCc2ccccc21)c1cnc(Cl)c(Cl)c1,0,0,0,0,41
CCCc1ccc(OC(C)c2nc(-c3ccc(-n4cccc4)cc3)no2)cc1 (stereo not given),-,0,-,0,0
CN(C)/C=c1\sc2c(C#N)cc(C(=O)c3ccc(Br)cc3)n2c1=O,0,0,0,-50.7,0
Cc1ccc(NC(=O)C(Cc2c[nH]c3ccccc23)NC(=O)OCC(C)C)cc1 (stereo not given),-,0,-,0,0
CCOc1ccccc1CN1CCN(Cc2cc(=O)c3ccccc3[nH]2)CC1CCO (stereo not given),0,0,0,-36,0
COc1ccc(/C=C(\C#N)c2nc3ccccc3n2C)c(OC)c1,-,0,-,0,0
COc1ccc(OC)c(-c2cc(C(=O)Nc3sc4c(c3C#N)CCC(C)C4)c3ccccc3n2)c1 (stereo not given),0,0,0,-47.3,0
Cc1nnc(SCC(=O)Nc2sc3c(c2C(N)=O)CCC(C)C3)[nH]c1=O (stereo not given),0,0,0,-47.1,0
COc1ccccc1CN1C(=O)CN(C2CCCCCC2)C(=O)C1c1ccc(C)cc1 (stereo not given),-,0,-,0,0
COc1ccc(-n2ccnc(NCc3cccs3)c2=O)cc1OC,-,0,-,0,0
O=C(N/N=C/c1c[nH]c2ccc(Br)cc12)c1ccccn1,0,0,0,-46.9,0
Cc1cc(F)ccc1NC(=O)C(C(C)C)N1Cc2ccccc2C1=O (stereo not given),-,0,-,0,0
OC(CNC1CCCCCC1)COc1cccc2ccccc12 (stereo not given),0,0,0,0,45
SMILES,TRPV1 potentiator,D1 PAM,TRPV1 agonist,D1 antagonist,D1 agonist
CCn1c(SCc2ccccc2Cl)nc(=O)c2c(C(=O)OC)cc(C3CC3)nc21,-,0,-,0,0
Cc1cccc(Cn2cc(C(=O)Nc3ccc(F)c(C(F)(F)F)c3)ccc2=O)c1,-,0,-,0,0
CCn1c(=O)n(CC)c2cc(N3CCCC3)c(NC(=O)Nc3cc(C)cc(C)c3)cc21,-,0,-,0,40.2
CCCCOc1ccc(C(=O)Nc2onc3c2CCCC3)cc1,-,0,-,0,0
CN(CC(=O)Nc1ccccc1Br)c1ncnc2sccc12,0,0,0,-35,0
CCCCn1nnnc1SCC(=O)N1CCN(C(=O)c2ccco2)CC1,0,0,0,0,0
Cc1ccc(NC(=O)Cn2c(=O)n(Cc3ccco3)c(=O)c3sc4ccccc4c32)cc1C,-,0,-,0,0
O=C(Nc1ccc(NC(=O)c2cccs2)cc1)c1ccco1,0,0,0,0,0
COc1ccccc1N1CCN(C(=O)c2cc(CC(C)C)on2)CC1,-,0,-,0,0
COc1ccccc1CNS(=O)(=O)CCNC(=O)c1ccccc1,0,0,0,-30.0,0
CCOc1ccccc1NS(=O)(=O)c1ccc(-c2cnc(C3CC3)o2)cc1,0,0,0,-38!,0
CCn1c(C(=O)NCCc2ccc(S(N)(=O)=O)cc2)cc2sc(Cl)cc21,-,0,-,0,0
CN(CC(=O)NCc1ccc(F)cc1)S(=O)(=O)c1ccc2c(c1)c(=O)n(C)c(=O)n2C,0,0,0,0,0
NS(=O)(=O)c1ccc(CNC(=O)CCCSc2ccccc2)cc1,0,0,84.1,0,0
Cc1ccc2nc(NC(=O)c3ccc4ncsc4c3)sc2c1,0,0,?,0,0
COc1ccc(OC)c(NC(=O)Nc2cccc(Cn3cccn3)c2)c1,0,0,0,-36,0
CC(C)c1nc2oc3ccccc3c(=O)c2c(=O)n1-c1ccccc1,0,0,0,0,53.9
O=C(c1ccc(F)cc1)C1CCN(CCn2c(=S)[nH]c3ccccc3c2=O)CC1,0,0,0,-79,0
COc1ccc(C(=O)NCCSCc2ccco2)cc1OC,0,0,0,-34,0
CC(=O)c1ccc(NC2=NS(=O)(=O)c3ccccc32)cc1,-,0,-,0,0
CCc1ccc(/C=C2/SC(=S)N(CCCC(=O)Nc3ccccc3C(=O)O)C2=O)cc1,0,0,0,-32,0
COc1ccccc1N1C(=O)C2C(C(=O)c3ccccc3)=NN(c3ccc(Br)cc3)C2C1=O (stereo not given),0,0,0,0,35
CCN(CC(=O)Nc1c(F)cccc1F)C(=O)Cc1ccc2c(c1)CCC2,0,0,0,-33.8,0
CCNC(=O)C/C(C)=N/NC(=O)C1CCCCC1,0,0,0,0,0
COc1ccc2cc(C(C)=O)c(=O)oc2c1,0,0,0,0,0
SMILES,TRPV1 potentiator,D1 PAM,TRPV1 agonist,D1 antagonist,D1 agonist
CCNC(=O)C/C(C)=N/NC(=O)C12CC3CC(CC(C3)C1)C2,0,0,?,-31.9,0
Cc1cc2c(c(=O)n1Cc1ccccc1)C1O[C@](c3ccsc3)(Cc3ccccc31)O2,0,0,?,0,0
CC1CCCN(C(=O)C2CCN(S(=O)(=O)c3cccc4nsnc34)CC2)C1 (stereo not given),0,0,0,0,0
COc1ccc(-c2sc(Nc3ccccc3)n[n+]2-c2ccccc2)cc1Br,0,0,0,-31,0
CCCNC(=O)C1CCC(Cn2c(=O)c3sccc3n(CC(=O)N3CCC(C)CC3)c2=O)CC1 (stereo not given),-,0,-,0,0
OC(COCC1COc2ccccc2O1)CN1CCc2ccccc2C1 (stereo not given),0,0,0,0,33
CCc1ccc(NC(=O)C2CCCN(S(=O)(=O)c3ccc4c(c3)CC(C)N4C(C)=O)C2)cc1 (stereo not given),0,0,0,0,0
